Only some compounds are listed: those with a hit (about 22% of all), similar ones and a draw of the others.
Pf growth 48h: inhibits P. falciparum growth in the first generation, 48 h. P. falciparum luciferase growth in erythrocytes, 48 h. actives 5.9% (n = 310,000). Potency, µM (top dose mostly 28.7 µM), most hits filed as inhibitors. AID 504832
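Parasite viability was followed by luminescence of a genomically integrated firefly luciferase. Cultures held 0.1% parasitemia at 2% hematocrit (final), incubated under 5% CO2 at 37 C.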
Shiga toxin inh: inhibitors of Shiga toxin in Vero cells | Vero cells, Shiga toxin protein synthesis inhibition reporter | inhibition, % at 38.7 µM | actives 9.2% (n = 290,000) | AID 2315; in the data active = inhibition mostly above about 28%, no sharp cut-off; inactive = mostly below about 43%
Pf growth 96h: P. falciparum growth inhibition at 96 hour, primary screen for plastid delayed-death inhibitors | P. falciparum luciferase reporter growth, 96 h | Potency, µM (highest dose often 28.7 µM), usual class: inhibitors | actives 6.9% (n = 320,000) | AID 504834
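Erythrocytes infected with luciferase-expressing P. falciparum were dispensed at 2% hematocrit and 0.05% parasitemia (final), then incubated with compounds 96 hours at 37 C in 5% CO2. Luminescence after detection reagent addition reported growth.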
LmPK inh: blocks Leishmania mexicana pyruvate kinase activity | purified LmPK, Kinase-Glo ATP luminescence, 1 h | Potency, µM (doses to about 57.5 µM), actives largely listed as inhibitors | actives 0.37% (n = 290,000) | AID 1721
Target sequence (Q27686 whole entry, looked up): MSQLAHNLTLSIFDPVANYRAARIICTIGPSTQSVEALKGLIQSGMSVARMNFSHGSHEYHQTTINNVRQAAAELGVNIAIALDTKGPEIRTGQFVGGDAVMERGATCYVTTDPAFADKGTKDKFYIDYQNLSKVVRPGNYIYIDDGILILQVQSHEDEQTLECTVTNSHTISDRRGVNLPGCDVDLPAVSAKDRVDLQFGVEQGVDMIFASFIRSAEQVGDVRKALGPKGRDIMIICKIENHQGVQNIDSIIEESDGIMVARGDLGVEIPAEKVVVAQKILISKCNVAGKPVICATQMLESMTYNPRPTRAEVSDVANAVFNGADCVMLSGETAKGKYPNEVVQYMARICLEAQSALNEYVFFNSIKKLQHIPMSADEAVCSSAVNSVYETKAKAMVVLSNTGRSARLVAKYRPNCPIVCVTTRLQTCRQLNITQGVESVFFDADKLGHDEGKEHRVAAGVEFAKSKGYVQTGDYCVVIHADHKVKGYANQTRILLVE
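In 50 mM imidazole pH 7.2 with 7 mM MgCl2, LmPK (0.1 nM) turned over PEP (0.5 mM) and ADP (0.1 mM) for 1 h at room temperature. Luciferase read-out of ATP.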
CHX counter: counter-screen hit for Shiga toxin inhibitors, cycloheximide; cell reporter, cycloheximide protein synthesis inhibition counterscreen; max response, %; actives 12% (n = 300,000); AID 2314; in the data active = max response mostly above about 13%, no sharp cut-off; inactive = mostly below about 14%; also: read at 38.3 µM for the half of the compounds with a filed dose
Hits are given with their value. Unless noted, calls follow the shape of the dose curve; as a rule, active = well fitted inhibition curve with a large enough effect; inconclusive = small, poorly fitted or top-dose-only effect, or another doubt; inactive = no such curve, though single readings can be large or run the other way.

How did CN(C)CCC(=O)c1ccc2c(c1)OCO2 do in these assays?
Pf growth 48h: inactive; Shiga toxin inh: inactive; Pf growth 96h: inactive; LmPK inh: inactive; CHX counter: 24

Results for CN1c2ccccc2Oc2nnc(N3CCN(Cc4ccccc4)CC3)cc21 ?
Pf growth 48h: inconclusive; Shiga toxin inh: 53.9; Pf growth 96h: inactive; LmPK inh: inactive; CHX counter: 30.4

What do the screens show for `O=C(CCCCCNC(=O)c1ccccc1Br)N=Nc1c(O)[nH]c2ccccc12`?
Pf growth 48h: inconclusive; Shiga toxin inh: inactive; Pf growth 96h: inconclusive; LmPK inh: inactive; CHX counter: inactive

Results for COc1cccc(N2CCN(c3ccc4nnc(CCC(=O)Nc5ccc(C)cn5)n4n3)CC2)c1 ?
Pf growth 48h: inconclusive; Shiga toxin inh: inactive; Pf growth 96h: inconclusive; LmPK inh: inactive; CHX counter: inactive

How did CCOC(=O)C1(Cc2cccc(Cl)c2)CCCN(C(=O)C(C)(C)C)C1 (stereo not given) do in these assays?
Pf growth 48h: inactive; Shiga toxin inh: inactive; Pf growth 96h: inactive; LmPK inh: inactive; CHX counter: 27.5

How did CCC(=O)Nc1cccc(C2=NOC3(C2)C[C@@H](C(N)=O)N(C(=O)COc2ccc(Cl)cc2)C3)c1 (stereo not given in full) do in these assays?
Pf growth 48h: inconclusive; Shiga toxin inh: inactive; Pf growth 96h: inactive; LmPK inh: inactive; CHX counter: inactive

How did CC1=CCC2COC(c3ccc[n+](Cc4ccccc4)c3)C1C2 (stereo not given) do in these assays?
Pf growth 48h: 1.5µM; Shiga toxin inh: inactive; Pf growth 96h: inactive; LmPK inh: inactive; CHX counter: inactive

What do the screens show for `O=S(=O)(Nc1ccccn1)c1ccc(Cl)cc1`?
Pf growth 48h: inactive; Shiga toxin inh: inactive; LmPK inh: inactive; CHX counter: inactive

Results for COc1cccc(OC)c1C(=O)NC(=S)N1CCCCC1c1cccnc1 (stereo not given) ?
Pf growth 48h: inconclusive; Shiga toxin inh: inactive; Pf growth 96h: inconclusive; LmPK inh: inactive; CHX counter: inactive

What do the screens show for `CC1CCCCC1NC(=O)CSc1nc2ccccc2[nH]1` (stereo not given)?
Pf growth 48h: inactive; Shiga toxin inh: inactive; Pf growth 96h: inactive; LmPK inh: inactive; CHX counter: inactive

What do the screens show for `CSCCC(NS(=O)(=O)c1ccc(Cl)cc1)C(=O)OCC(=O)c1ccc(F)cc1` (stereo not given)?
Pf growth 48h: inactive; Shiga toxin inh: inactive; Pf growth 96h: inactive; LmPK inh: inactive; CHX counter: inactive

How did Cc1ccc(CNC(=O)C2CCC(=O)N(CCc3ccccc3)C2)s1 (stereo not given) do in these assays?
Pf growth 48h: inconclusive; Shiga toxin inh: inactive; Pf growth 96h: inconclusive; LmPK inh: inactive; CHX counter: 54

How did O=[N+]([O-])c1ccccc1/C=C/C=N/N1CCCCC1 do in these assays?
Pf growth 48h: inactive; Shiga toxin inh: 63; Pf growth 96h: inactive; LmPK inh: inactive; CHX counter: 66

How did C#CC[N+](C)(C)CC#Cc1ccc(C)cc1 do in these assays?
Pf growth 48h: 1.9µM; Shiga toxin inh: inactive; Pf growth 96h: inconclusive; LmPK inh: inactive; CHX counter: inactive

How did Cc1cccc(C(=O)NCC(=O)Nc2ccncc2)c1 do in these assays?
Pf growth 48h: inactive; Pf growth 96h: inactive

What do the screens show for `CC(C)(CNC(=O)c1ccc(Br)o1)CNC(=O)c1ccc(Br)o1`?
Pf growth 48h: inactive; Shiga toxin inh: inactive; Pf growth 96h: inactive; LmPK inh: inactive; CHX counter: inactive

How did CC(Cc1cccs1)NC(=O)Nc1ccccc1 (stereo not given) do in these assays?
Pf growth 48h: inactive; Shiga toxin inh: 64; Pf growth 96h: 2.9µM; LmPK inh: inactive; CHX counter: inactive

What do the screens show for `CCC(C)NS(=O)(=O)c1ccc(NC(=O)c2cccs2)cc1` (stereo not given)?
Pf growth 48h: inactive; Shiga toxin inh: inactive; Pf growth 96h: inactive; LmPK inh: inactive; CHX counter: inactive

What do the screens show for `COc1ccccc1C(=O)Nc1ccc(C(=O)/C=C/c2cccs2)cc1`?
Pf growth 48h: inactive; Shiga toxin inh: inactive; Pf growth 96h: inconclusive; LmPK inh: inactive; CHX counter: 18

How did C[N+](C)(C)C[C@H](O)CC(=O)[O-] do in these assays?
Pf growth 48h: inconclusive; Pf growth 96h: inactive

What do the screens show for `O=C(NCc1ccc2c(c1)OCO2)C1CC(=O)N(c2ccc(Cl)cc2)C1` (stereo not given)?
Pf growth 48h: inactive; Shiga toxin inh: inactive; Pf growth 96h: inactive; LmPK inh: inactive; CHX counter: inactive

Results for CSCCNC(=O)c1ccc(C(C)(C)C)cc1 ?
Pf growth 48h: inactive; Shiga toxin inh: 92; Pf growth 96h: inactive; LmPK inh: inactive; CHX counter: 28

What do the screens show for `CCOC(=O)C1(Cc2cccc(Cl)c2)CCCN(C(=O)c2ccnn2C)C1` (stereo not given)?
Pf growth 48h: inactive; Shiga toxin inh: 40.6; Pf growth 96h: inactive; LmPK inh: inactive; CHX counter: 49.6

What do the screens show for `Cn1c(-c2cccc([N+](=O)[O-])c2)cnc1NCc1ccc(C#N)cc1`?
Pf growth 48h: inconclusive; Shiga toxin inh: inactive; Pf growth 96h: inactive; LmPK inh: inactive; CHX counter: inactive

Results for OC1(C#CCN2CCCC2)CCCCC1 ?
Pf growth 48h: inactive; Pf growth 96h: inconclusive; LmPK inh: inactive; CHX counter: inactive

Results for CCOC(=O)C1CCN(C(=O)COC(=O)c2nn(C)c(=O)c3ccccc23)CC1 ?
Pf growth 48h: inactive; Pf growth 96h: inactive

What do the screens show for `COC(=O)CSc1nc(C)cc(N2CCOCC2)n1`?
Pf growth 48h: inactive; Shiga toxin inh: 52.6; Pf growth 96h: inactive; LmPK inh: inactive; CHX counter: inactive

What do the screens show for `CC(C)CC(=O)NCC(C)NC(=O)CC(C)C` (stereo not given)?
Pf growth 48h: inactive; Shiga toxin inh: inactive; Pf growth 96h: 15µM; LmPK inh: inactive; CHX counter: inactive

What do the screens show for `Cc1cc(C)c[n+](CC(=O)c2ccc(C)c([N+](=O)[O-])c2)c1`?
Pf growth 48h: inactive; Shiga toxin inh: inactive; Pf growth 96h: inconclusive; LmPK inh: inactive; CHX counter: inactive

What do the screens show for `O=C(c1ccc(Cl)cc1)c1cnc(-c2ccc(Cl)cc2)s1`?
Pf growth 48h: inactive; Shiga toxin inh: inactive; Pf growth 96h: inactive; LmPK inh: inactive; CHX counter: inactive

How did COc1ccc(N2C(=O)N(Cc3cccc(F)c3)c3ccccc3S2(=O)=O)cc1 do in these assays?
Pf growth 48h: inconclusive; Shiga toxin inh: inactive; Pf growth 96h: inconclusive; LmPK inh: inactive; CHX counter: inactive

What do the screens show for `CCn1c(SCC(=O)N2CCOCC2)nnc1C(C)NC(=O)c1ccccc1` (stereo not given)?
Pf growth 48h: inactive; Shiga toxin inh: inactive; Pf growth 96h: inactive; LmPK inh: inactive; CHX counter: inactive

How did CCNC(=O)CN(C1CCCCC1)S(C)(=O)=O do in these assays?
Pf growth 48h: inactive; Shiga toxin inh: inactive; Pf growth 96h: inactive; LmPK inh: inactive; CHX counter: inactive

Results for COc1cc(/C=C2/SC(=Nc3ccc(O)cc3)NC2=O)ccc1O ?
Pf growth 48h: inconclusive; Shiga toxin inh: inactive; Pf growth 96h: inconclusive; LmPK inh: inactive; CHX counter: inactive

What do the screens show for `O=S(=O)(NCCC1=CCCCC1)c1cccc2nsnc12`?
Pf growth 48h: 3.7µM; Shiga toxin inh: inactive; Pf growth 96h: inactive; LmPK inh: inactive; CHX counter: inactive
